# TDP43 rescue = inhibitors of TDP-43 toxicity in yeast; TDP-43 expressing yeast growth rescue, BacTiter-Glo, 24 h; Potency, µM (top dose mostly 46.1 µM), for inactives: at the highest dose growth rescue (activation), hits mostly activators; actives 1.8% (n = 410,000); AID 652104; further: % of control where 0% means no effect; nearly all actives have a fitted effect of over 50% in size
#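 Cell-based yeast growth screen: TDP-43 expression induced in galactose, inoculum OD600=0.02 after raffinose pregrowth to mid-log. Read-out BacTiter-Glo luminescence at 24 hr, 30 deg C; inhibition of toxicity seen as signal increase.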
# S-ASM inh = human S-ASM enzyme inhibition; placental ASM, HMU-PC fluorogenic substrate, 60 min; Potency, µM (highest dose often 57.5 µM), for inactives: at the top dose activity change, negative = inhibition, actives largely listed as inhibitors; P17405; actives 0.006% (n = 340,000)
# Target sequence (P17405 47-631 limits assumed): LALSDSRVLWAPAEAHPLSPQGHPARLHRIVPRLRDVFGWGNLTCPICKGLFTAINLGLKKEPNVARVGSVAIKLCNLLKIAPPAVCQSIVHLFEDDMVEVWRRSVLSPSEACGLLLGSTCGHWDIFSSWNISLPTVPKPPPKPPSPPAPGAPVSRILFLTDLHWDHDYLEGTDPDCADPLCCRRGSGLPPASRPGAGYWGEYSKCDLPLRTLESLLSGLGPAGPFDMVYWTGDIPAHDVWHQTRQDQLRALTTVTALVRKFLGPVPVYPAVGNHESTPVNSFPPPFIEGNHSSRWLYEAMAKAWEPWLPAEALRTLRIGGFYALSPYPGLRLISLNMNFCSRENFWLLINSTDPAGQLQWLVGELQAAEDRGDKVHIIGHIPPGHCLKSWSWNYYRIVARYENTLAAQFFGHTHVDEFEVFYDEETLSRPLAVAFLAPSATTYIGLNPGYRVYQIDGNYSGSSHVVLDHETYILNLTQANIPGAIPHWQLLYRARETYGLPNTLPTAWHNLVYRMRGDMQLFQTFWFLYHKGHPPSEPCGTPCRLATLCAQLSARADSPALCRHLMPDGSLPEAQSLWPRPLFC
#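 Human placenta-derived ASM preincubated with compound 10 min at room temperature, then reacted with 9 uM (final) fluorogenic HMU-PC substrate for 60 min at 37 C. Stop solution raises pH to 10; fluorescence read at Ex 386/Em 447 nm.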
# Rango dissoc inh = prevents RanGTP from dissociating the Rango-importin beta complex. actives 0.071% (n = 340,000). Biochemical FRET Rango-importin beta, RanGTP-induced dissociation. AID 540253. Potency, µM (top dose mostly 46.1 µM), for inactives: at the top dose activity change, negative = inhibition. O95149+P62826; calls by dose curve; further: % of control where 0% means no effect; nearly all actives have a fitted effect of over 45% in size
#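 Rango/importin beta premix (0.1/0.25 uM final), PBS + 1 mM DTT + 0.02% Tween-20 + 0.1% BSA; cpd 5 min RT; FRET pre-read; + RanGTP-RCC1 (0.6 uM Ran, 2 mM GTP, 0.2 uM RCC1); 45 min RT; FRET post-read, ex 430, em 486/530 nm.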
# aSyn yeast inh = rescues yeast growth from alpha-synuclein toxicity; Yeast expressing alpha-synuclein, growth rescue, BacTiter-Glo, 24 h; actives 0.14% (n = 370,000); Potency, µM (top dose mostly 46.1 µM), for inactives: at the top dose growth rescue (activation), most hits filed as activators; AID 652106; further: % of control where 0% means no effect; nearly all actives have a fitted effect of over 65% in size
#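 Galactose-induced alpha-syn yeast (OD600=0.02, raffinose-pregrown) + pinned cpd, 24 hr, 30 deg C; growth by BacTiter-Glo luminescence. Growth restoration scores as activation.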
# Abeta yeast res = restores growth of yeast expressing A-beta42 peptide. actives 0.063% (n = 410,000). yeast expressing A-beta42, growth rescue, OD600, 48 h; response scale: 0% DMSO, 100% iron-clioquinol control. AID 1347071. Potency, µM (series often up to 46.1 µM), most hits filed as activators; further: nearly all actives have a fitted effect of over 55% in size
#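 Growth rescue measured by 600 nm absorbance after 48 h yeast culture at 30 C with compound. Values normalized between DMSO and an equimolar ferric chloride plus clioquinol control.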
# Rango complex inh = prevents formation of the Rango-importin beta complex; Potency, µM (highest dose often 92.2 µM), without a hit: at the highest dose inhibition of complex formation; AID 540263; actives 0.031% (n = 340,000); Rango CFP/YFP FRET sensor + importin beta, 45 min; Q14974; calls by dose curve;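 further: 0% = DMSO wells and 100% = buffer wells lacking importin beta; nearly all actives have a fitted effect of over 15% in size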
#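 FRET biosensor (snurportin 1 IBB flanked by EYFP and cerulean), 50 nM, with compound 5 min, then 0.125 microM importin beta in PBS, 1 mM DTT, 0.02% Tween-20, 0.1% BSA. CFP/YFP ratio read after 45 min at room temperature; pre-read flags interference.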
# An asterisk follows results filed as active; i = inactive; u = inconclusive; x = no result given; [ ] = dose if it differs, or a comment. Compounds with a hit are over-represented: about 2% of the library has one in this group of screens. Unless noted, the call rests on the fitted dose curve; in most records, active means well fitted curve in the direction sought with a large enough effect; inconclusive means small, poorly fitted or top-dose-only effect, or another doubt; inactive means no such curve, though single readings can be large; an effect the other way counts as inactive or inconclusive. Potency means the concentration at half of the fitted maximal effect.
SMILES,TDP43 rescue,S-ASM inh,Rango dissoc inh,aSyn yeast inh,Abeta yeast res,Rango complex inh
COc1cc(N(C)C)ccc1/C=C1\C=Cc2ccccc21,x,x,x,-9%,x,x
COc1ccc(S(=O)(=O)Nc2cc(C)on2)cc1,7%,2%,27%,2%,i,-1%
CCc1nnc(NC(=O)c2nc(SCc3ccc(F)cc3)ncc2Cl)s1,16µM*,x,x,x,i,x
O=C(Cc1cccc2ccccc12)NNC(=O)c1cccs1,0%,2%,4%,7%,i,1%
CCOC(=O)c1cc(-c2ccc(C)cc2)n(CCCC(=O)Nc2cc(C)ccc2C)c1,10%,x,x,x,i,x
O=C(CSc1nc2ccccc2o1)Nc1ccccc1N1CCOCC1,14%,1%,8%,16%,i,-4%
COc1ccc(NC(=O)N(Cc2ccco2)C2CCN(C(C)=O)CC2)c(OC)c1,1%,x,x,x,i,x
Cc1ccc(NC(=O)CCNS(=O)(=O)c2ccc3c(c2)CCCC(=O)N3)cc1,-1%,x,x,-1%,i,x
COc1ccc(O)c(-c2cc(-c3ccccc3[N+](=O)[O-])[nH]n2)c1,20%,-3%,12%,3%,i,-7%
COc1ccc(-c2nc3ccc(Cl)cn3c2Cc2cccc(Cl)c2)cc1OC,35µM*,x,x,3%,i,x
Cc1cccc(CNC(=O)c2ccc(C)c(-n3c(C)nc4cccnc43)c2)c1,13%,x,x,x,i,x
Cc1cccn2c(=O)cc(COc3ccc(NC(=O)C(C)C)cc3)nc12,17%,x,x,x,i,x
CC(=O)/C(=C\N(C)C)Sc1ccc(Cl)cc1,22µM*,5%,-5%,u,u,u
CCc1ccc(S(=O)(=O)Nc2ccc(Cl)cn2)cc1,25%,-2%,8%,-4%,i,-2%
CCOC1=C2CN(S(=O)(=O)c3ccc(C)cc3)[C@H](c3ccccc3)C[C@H]2[C@H]2C(=O)N(c3ccccc3)C(=O)[C@H]2C1,0%,x,x,2%,i,x
COc1ccc(NC(=O)CN(Cc2ccccc2)S(=O)(=O)c2ccc(C)cc2)cc1Cl,-8%,x,x,x,i,x
O=C(NCc1ccc(Cl)cc1)c1csc(-c2cccnc2)n1,16µM*,-7%,-9%,-1%,i,3%
COc1ccc(N2CC(NC(=O)C3CC3)CC2=O)cc1OC (stereo not given),14%,x,x,x,i,x
Cc1ccccc1NC(=O)c1cnn(-c2ccccc2)c1C,13µM*,1%,1%,-14%,i,1%
Cc1cc(OC(=O)N2CCOCC2)cc(C)c1Cl,-21%,0%,-2%,7%,i,-1%
Cc1ccc(Nc2nc3ccccc3s2)c(C)c1,25µM*,-1%,-8%,-1%,i,0%
ON=C(CCc1ccccc1)c1ccccc1,16µM*,-5%,-3%,12%,i,-1%
CC(Sc1ccc2ccccc2n1)C(=O)O (stereo not given),11µM*,0%,-6%,-17%,i,3%
CNc1ccccc1C(C)(C)c1cc(-c2cccc([N+](=O)[O-])c2)no1,28%,-6%,-5%,8%,11µM*,2%
Cc1ccc(Nc2nc(N)c([N+](=O)[O-])c(N3CCC(C)CC3)n2)cc1C,u,-18%,1%,14%,i,-1%
SMILES,TDP43 rescue,S-ASM inh,Rango dissoc inh,aSyn yeast inh,Abeta yeast res,Rango complex inh
O=C1Cc2cc([N+](=O)[O-])ccc2N1c1c(Cl)cccc1Cl,20µM*,2%,-1%,3%,i,2%
COc1ccc(-c2nc3sc(CCNS(=O)(=O)c4c(C)cc(C)cc4C)c(C)n3n2)cc1,35µM*,x,x,x,u,x
Cc1cccc(C(=O)Nc2ccc(N3CC=C(c4ccccc4C)CC3)c(C(=O)O)c2)c1,0%[9.22 µM],x,x,x,i,x
N#Cc1c2ccccc2nc2ccccc12,11µM*,155%,u,u,i,u
CCCN(CC(=O)Nc1ccccc1OC)C(=O)c1ccc(COc2ccccc2)o1,11µM*,2%,-6%,1%,i,-6%
O=C(/C=C/c1cccc(Cl)c1)NCc1cccs1,18µM*,-1%,-7%,0%,i,-3%
O=C(Nc1cccc(Br)c1)Nc1nc2c(s1)CCCCCC2,u,x,x,x,i,x
COc1ccc(Cl)cc1C(=O)Nc1ccc2nc(Nc3cccc(Cl)c3)cc(C)c2c1,24%,x,x,x,u,x
COc1ccc([C@H]2CC(=O)C=C(c3cccc(C(C)C)c3)C2)cc1OC,20µM*,-5%,0%,-5%,i,5%
N/C(=N\OC(=O)c1ccc(Br)o1)c1ccccn1,14µM*,9%,-1%,0%,i,-4%
O=C(Cc1ccccc1)NCCn1ccc2ccccc21,u,2%,-11%,-2%,i,-1%
O=C(Nc1ccc2c(c1)OCO2)c1cc(C2CCCCN2C(=O)CCCc2ccccc2)on1 (stereo not given),35µM*,x,x,7%,i,x
O=C(Nc1nc(-c2ccccn2)cs1)c1ncc(Cl)c(Cl)c1Cl,3.5µM*,-4%,18%,7.9µM*,i,0%
CCOC(=O)c1ccc(NC(=S)N(CCN(C)C)C(C)c2ccncc2)cc1 (stereo not given),23%,1%,1%,28µM*,i,0%
O=[N+]([O-])c1cccnc1Sc1ccc(Br)cc1,13µM*,-5%,1%,-3%,i,0%
O=C(NN=C1c2ccccc2-c2ccccc21)c1ccccc1,17%,-9%,-9%,-4%,i,u
Cc1nc(N2CCC(C)CC2)c2c(C)c(C(=O)Nc3ccc(C(F)(F)F)cc3)sc2n1,u,-9%,11%,13%,i,1%
CC1(C(=O)Nc2ccccc2F)CCN1C(=O)Cc1cc(F)ccc1F (stereo not given),7.1µM*,x,x,7%,i,x
CCc1ccc(-c2ccc(C(=O)Oc3ccc(Br)cc3)cc2)nc1,u,x,x,x,i,x
CCOC(=O)CCCc1ccc(/C(C)=N/NC(N)=S)cc1,20µM*,-2%,2%,-8%,u,-2%

# Screens as filed in PubChem.
